We go through 10 molecules from PubChem BioAssay (NCI).

Molecules are shown by their SMILES. About 79,000 compounds went through this panel and 15% of them were active in at least one assay; those are over-represented in the sample as a whole. Values without a mark were called inactive. Active and inactive are the calls of the source. Cut-off read from the data, not from the text of the source: active = growth inhibition above about 70%; inactive = the rest.

The nature of assay [1]: NCI Yeast Anticancer Drug Screen. Data for the rad50 strain (AID 155).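 Note: 0% = growth of vehicle-only cultures of the same strain.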 As to conditions: S. cerevisiae rad50 strain growth inhibition, active compounds read high. In outline: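 Relative growth inhibition (compound vs vehicle) was measured in yeast with a defined repair-gene alteration.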
Assay [2] can be described thus: NCI Yeast Anticancer Drug Screen. Data for the mec2-1 strain (AID 157). The following applies: S. cerevisiae mec2-1 strain, active compounds read high. The gist of the method: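 Readout is yeast growth inhibition, normalised to vehicle-treated controls, in the mec2-1 strain exposed to compound.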
Assay [3] is described as follows: NCI Yeast Anticancer Drug Screen. Data for the sgs1 mgt1 strain (AID 161).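 Note: 0% = growth of cultures given vehicle only.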 The following applies: S. cerevisiae sgs1 mgt1 strain, active compounds read high. The gist of the method: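 Compounds are added to genetically altered yeast, and growth is compared with cultures given vehicle alone to give percent inhibition.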
Assay [4] in a line: NCI Yeast Anticancer Drug Screen. Data for the cln2 rad14 strain (AID 165).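 Note: 0% = growth equal to vehicle treated cultures.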 As to conditions: S. cerevisiae cln2 rad14 strain, active compounds read high. In outline: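 Relative to vehicle controls, growth inhibition of compound-treated cln2 rad14 yeast was recorded.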
Assay [5] in a line: NCI Yeast Anticancer Drug Screen. Data for the bub3 strain (AID 167). As to conditions: S. cerevisiae bub3 mutant strain, active compounds read high. The gist of the method: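 Screening used yeast with an engineered genetic alteration affecting cell cycle control. Compound-exposed cultures were compared with vehicle cultures, and reduced growth was taken as inhibition.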
Assay [6] is described as follows: NCI Yeast Anticancer Drug Screen. Data for the mlh1 rad18 strain (AID 175). The following applies: S. cerevisiae mlh1 rad18 strain growth inhibition, active compounds read high. In outline: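 Test agents were incubated with a yeast strain of defined genotype (DNA damage repair defect). Inhibition of growth was derived by comparison with vehicle-exposed cultures.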
Setting [7] is: at 5.0 µM (retest, dose inferred, filed as 0.5).
Setting [8] is: at 50.0 µM (retest, dose inferred, filed as 5.0).

With `COc1ccc(/C=C2/C(=O)ON=C2C)cc1`, the growth inhibition in assay [1] (setting [7]) is 12%; in assay [1] (setting [8]) it was 10%; in assay [1] (at 50.0 µM), 76% (active); in assay [2] (setting [7]) it was 5%; in assay [2] (setting [8]), 41%; in assay [2] (at 50.0 µM), 45.8%. Besides, the growth inhibition is -6% in assay [3] (setting [7]); 29% in assay [3] (setting [8]); 41.8% in assay [3] (at 50.0 µM); -12% in assay [4] (setting [7]); 26% in assay [4] (setting [8]); 46% in assay [4] (at 50.0 µM). Further, the growth inhibition in assay [5] (setting [7]) was 11%; in assay [5] (setting [8]) it was 23%; in assay [5] (at 50.0 µM) it was 88.5% (active); in assay [6] (setting [7]), 11%; in assay [6] (setting [8]) it was 12%; in assay [6] (at 50.0 µM), 23.7%.
As for `COc1cc(NCc2ccc3nc(N)nc(N)c3c2C)cc(OC)c1OC` (tested in a mixture with another compound), the growth inhibition is 24% in assay [1] (setting [7]); 54% in assay [1] (setting [8]); 12.3% in assay [1] (at 50.0 µM); 18% in assay [2] (setting [7]); 87% (active) in assay [2] (setting [8]); 51.8% in assay [2] (at 50.0 µM). For the same molecule, the growth inhibition in assay [3] (setting [7]) was 12%; in assay [3] (setting [8]) it was 31%; in assay [3] (at 50.0 µM), 43.2%; in assay [4] (setting [7]), 23%; in assay [4] (setting [8]), 23%; in assay [4] (at 50.0 µM), 2.8%. Besides, the growth inhibition is 17% in assay [5] (setting [7]); 24% in assay [5] (setting [8]); 5.05% in assay [5] (at 50.0 µM); 23% in assay [6] (setting [7]); 36% in assay [6] (setting [8]); -45.4% in assay [6] (at 50.0 µM).
`O=C1C=Cc2ccccc2/C1=C/c1nc(-c2ccccc2)oc1O`: the growth inhibition in assay [1] (setting [7]) was -2%; in assay [1] (setting [8]), 97% (active); in assay [1] (at 50.0 µM) it was 89.5% (active); in assay [2] (setting [7]) it was -15%; in assay [2] (setting [8]) it was 98% (active); in assay [2] (at 50.0 µM), 91.8% (active). The growth inhibition in assay [3] (setting [7]) is 17%; in assay [3] (setting [8]), 97% (active); in assay [3] (at 50.0 µM), 49.5%; in assay [4] (setting [7]), 2%; in assay [4] (setting [8]) it was 97% (active); in assay [4] (at 50.0 µM), 86.5% (active). For the same molecule, the growth inhibition in assay [5] (setting [7]) is 0%; in assay [5] (setting [8]), 98% (active); in assay [5] (at 50.0 µM) it was 92.7% (active); in assay [6] (setting [7]) it was 5%; in assay [6] (setting [8]), 97% (active); in assay [6] (at 50.0 µM), 90% (active).
For `C=CCO/N=C/c1cc(NC(=S)c2ccoc2C)ccc1Cl`, the growth inhibition in assay [1] (setting [7]) was 13%; in assay [1] (setting [8]) it was 86% (active); in assay [1] (at 50.0 µM), 83.9% (active); in assay [2] (setting [7]), 6%; in assay [2] (setting [8]), 86% (active); in assay [2] (at 50.0 µM) it was 85.5% (active). The growth inhibition was 1% in assay [3] (setting [7]); 85% (active) in assay [3] (setting [8]); 83.2% (active) in assay [3] (at 50.0 µM); -11% in assay [4] (setting [7]); 80% (active) in assay [4] (setting [8]); 84.3% (active) in assay [4] (at 50.0 µM). Further, the growth inhibition in assay [5] (setting [7]) is -4%; in assay [5] (setting [8]), 90% (active); in assay [5] (at 50.0 µM) it was 80.4% (active); in assay [6] (setting [7]) it was 4%; in assay [6] (setting [8]) it was 91% (active); in assay [6] (at 50.0 µM), 76.7% (active).
`CC(O)C(O)C(O)C(O)C(O)C(=O)NNc1ccccc1` (stereo not given): the growth inhibition in assay [1] (setting [7]) is 9%; in assay [1] (setting [8]), 75% (active); in assay [1] (at 50.0 µM) it was 44%; in assay [2] (setting [7]), -1%; in assay [2] (setting [8]), 37%; in assay [2] (at 50.0 µM), 52.6%. Further, the growth inhibition is 7% in assay [3] (setting [7]); 40% in assay [3] (setting [8]); 63.2% in assay [3] (at 50.0 µM); 10% in assay [4] (setting [7]); 71% (active) in assay [4] (setting [8]); 13.5% in assay [4] (at 50.0 µM). For the same molecule, the growth inhibition in assay [5] (setting [7]) is 29%; in assay [5] (setting [8]), 91% (active); in assay [5] (at 50.0 µM), 75.6% (active); in assay [6] (setting [7]), 26%; in assay [6] (setting [8]) it was 85% (active); in assay [6] (at 50.0 µM) it was 83.2% (active).
For `C1=C(c2ccccc2)c2ccccc2C1`, the growth inhibition in assay [1] (setting [7]) is 0%; in assay [1] (setting [8]), 29%; in assay [1] (at 50.0 µM) it was 75.2% (active); in assay [2] (setting [7]), -23%; in assay [2] (setting [8]), 17%; in assay [2] (at 50.0 µM), 63.4%. Further, the growth inhibition in assay [3] (setting [7]) was -13%; in assay [3] (setting [8]), 12%; in assay [3] (at 50.0 µM), 48%; in assay [4] (setting [7]) it was 23%; in assay [4] (setting [8]), 19%; in assay [4] (at 50.0 µM) it was 50%. Besides, the growth inhibition in assay [5] (setting [7]) is -12%; in assay [5] (setting [8]), 18%; in assay [5] (at 50.0 µM) it was 58.9%; in assay [6] (setting [7]), 5%; in assay [6] (setting [8]), 57%; in assay [6] (at 50.0 µM), 49.9%.
On to `COc1ccc2c(c1)C(OC)C1c3c(cc4c(c3-2)OCO4)CCN1C` (stereo not given), for which the growth inhibition in assay [1] (setting [7]) is 24%; in assay [1] (setting [8]), 52%; in assay [1] (at 50.0 µM), -23.1%; in assay [2] (setting [7]), 14%; in assay [2] (setting [8]) it was 27%; in assay [2] (at 50.0 µM), -17.5%. Also, the growth inhibition is 12% in assay [3] (setting [7]); 28% in assay [3] (setting [8]); -8.75% in assay [3] (at 50.0 µM); 22% in assay [4] (setting [7]); 28% in assay [4] (setting [8]); -1.45% in assay [4] (at 50.0 µM). Moreover, the growth inhibition in assay [5] (setting [7]) is 28%; in assay [5] (setting [8]), 35%; in assay [5] (at 50.0 µM) it was -6.05%; in assay [6] (setting [7]), 35%; in assay [6] (setting [8]), 53%; in assay [6] (at 50.0 µM) it was 78.3% (active).
Take `CCOC(=O)C1=NN(c2ccccc2)C(=O)/C1=C\N1C(=O)/C(=C/c2cccc(O)c2)SC1=S`: the growth inhibition in assay [1] (setting [7]) is -9%; in assay [1] (setting [8]), 11%; in assay [1] (at 50.0 µM) it was 6.8%; in assay [2] (setting [7]) it was -16%; in assay [2] (setting [8]), 17%; in assay [2] (at 50.0 µM), 1.9%. For the same molecule, the growth inhibition in assay [3] (setting [7]) was -2%; in assay [3] (setting [8]) it was 9%; in assay [3] (at 50.0 µM), 3.45%; in assay [4] (setting [7]), -13%; in assay [4] (setting [8]), -13%; in assay [4] (at 50.0 µM) it was 60.5%. Further, the growth inhibition in assay [5] (setting [7]) was 4%; in assay [5] (setting [8]), 12%; in assay [5] (at 50.0 µM), 3.45%; in assay [6] (setting [7]) it was 0%; in assay [6] (setting [8]), 10%; in assay [6] (at 50.0 µM), -4.9%.
`O=C1C=C(Cl)C(=O)c2ccccc21`: the growth inhibition in assay [1] (setting [7]) is 90% (active); in assay [1] (setting [8]), 99% (active); in assay [1] (at 50.0 µM), 99% (active); in assay [2] (setting [7]), 35%; in assay [2] (setting [8]), 100% (active); in assay [2] (at 50.0 µM), 99% (active). Also, the growth inhibition in assay [3] (setting [7]) is 30%; in assay [3] (setting [8]), 99% (active); in assay [3] (at 50.0 µM), 99.3% (active); in assay [4] (setting [7]), 31%; in assay [4] (setting [8]) it was 98% (active); in assay [4] (at 50.0 µM), 99.1% (active). For the same molecule, the growth inhibition is 47% in assay [5] (setting [7]); 99% (active) in assay [5] (setting [8]); 98.8% (active) in assay [5] (at 50.0 µM); 53% in assay [6] (setting [7]); 99% (active) in assay [6] (setting [8]); 99% (active) in assay [6] (at 50.0 µM).
Regarding `CCCCCCCCCCCC[n+]1ccc(CCCCCCCCC)cc1`, the growth inhibition is 99% (active) in assay [1] (setting [7]); 99% (active) in assay [1] (setting [8]); 99% (active) in assay [1] (at 50.0 µM); 100% (active) in assay [2] (setting [7]); 99% (active) in assay [2] (setting [8]); 99.3% (active) in assay [2] (at 50.0 µM). Further, the growth inhibition in assay [3] (setting [7]) was 100% (active); in assay [3] (setting [8]), 99% (active); in assay [3] (at 50.0 µM), 99.5% (active); in assay [4] (setting [7]), 98% (active); in assay [4] (setting [8]), 99% (active); in assay [4] (at 50.0 µM) it was 98.5% (active). In addition, the growth inhibition in assay [5] (setting [7]) is 100% (active); in assay [5] (setting [8]), 99% (active); in assay [5] (at 50.0 µM), 98.8% (active); in assay [6] (setting [7]), 99% (active); in assay [6] (setting [8]) it was 99% (active); in assay [6] (at 50.0 µM), 97.6% (active).
